Each structure is given as a SMILES string. Values joined by “and” are separate entries in the source; they are usually repeats but may differ in a detail not shown here. Equal entries are not always repeated. Whole data set: some 110,000 compounds, median “z-score” near -0.1, cut for the highest 2% near 2. The entries come from a sample that favours the highest values as a whole. Active and inactive are the calls of the source.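 Rule for the calls: active = z-score in the third read window above 3 or below -3; inactive = the rest.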

For the test, the target named is Metabotropic glutamate receptor 8 (Rattus norvegicus) (UniProt P70579). Briefly: mGluR8 Gi/Go-coupled signaling modulation – cell-based, rat, thallium flux, HTS, primary screen (AID 488969). The following applies: HEK293 rat mGluR8, GIRK (G protein-gated inwardly rectifying potassium channel) thallium flux, FluoZin2; at 10 µM; stronger effect = higher value; submaximal glutamate (EC20) added with thallium.
Chain of Metabotropic glutamate receptor 8 (Rattus norvegicus) (P70579 whole entry, looked up): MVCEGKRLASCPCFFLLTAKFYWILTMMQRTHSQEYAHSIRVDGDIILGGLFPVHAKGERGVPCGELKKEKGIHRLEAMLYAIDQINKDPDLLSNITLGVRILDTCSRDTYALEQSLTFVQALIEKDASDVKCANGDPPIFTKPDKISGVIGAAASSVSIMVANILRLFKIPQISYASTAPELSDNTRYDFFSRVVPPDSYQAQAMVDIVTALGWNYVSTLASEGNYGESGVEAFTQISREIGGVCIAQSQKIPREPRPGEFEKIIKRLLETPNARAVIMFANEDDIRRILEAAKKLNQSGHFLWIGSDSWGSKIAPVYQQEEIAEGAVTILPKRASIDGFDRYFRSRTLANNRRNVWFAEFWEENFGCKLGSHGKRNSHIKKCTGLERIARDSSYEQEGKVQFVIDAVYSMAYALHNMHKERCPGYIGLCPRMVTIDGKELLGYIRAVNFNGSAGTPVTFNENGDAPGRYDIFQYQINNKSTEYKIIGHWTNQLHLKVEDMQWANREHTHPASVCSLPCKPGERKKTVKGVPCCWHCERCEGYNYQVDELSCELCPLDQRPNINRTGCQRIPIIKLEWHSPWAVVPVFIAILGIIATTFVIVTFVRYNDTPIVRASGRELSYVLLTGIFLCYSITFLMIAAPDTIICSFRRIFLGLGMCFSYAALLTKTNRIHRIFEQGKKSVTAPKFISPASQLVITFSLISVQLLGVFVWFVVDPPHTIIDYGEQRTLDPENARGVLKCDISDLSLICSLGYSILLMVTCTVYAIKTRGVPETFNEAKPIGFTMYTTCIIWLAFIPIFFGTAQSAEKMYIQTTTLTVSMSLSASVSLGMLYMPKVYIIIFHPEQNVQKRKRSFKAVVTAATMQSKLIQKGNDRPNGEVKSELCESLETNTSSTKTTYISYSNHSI
`CCOC(=O)CSc1n[nH]c(NC(=O)c2ccccc2)n1` displayed a z-score of 0.788.
As for `Cc1ccc(-n2c(O)c(C=NCc3ccccn3)c3ccccc3c2=O)cc1`, the z-score is -0.774.
Compound `O=C1c2ccccc2C(=O)N1c1ccc(-c2nc3ccccc3o2)cc1` returned a z-score of 0.248.
Regarding `CCOC(=O)/C=c1\s/c(=C\c2ccc(C)cc2)c(=O)n1CC(=O)NCc1ccco1`, the z-score was 0.0354.
As for `CCOP(=O)(OCC)C(Nc1ccccn1)c1ccc(F)cc1` (centres undefined), the figure is -0.18; as for `Cc1sc2nc(C3CC3)nc(SCC(=O)NCc3ccco3)c2c1C`, 0.399; as for `Cc1ccc(OCCCCn2cnc3ccccc32)c(C)c1`, -0.0373.
Next, `Cc1sc2nc(C3CC3)nc(SCC(=O)N3CC(=O)Nc4ccccc43)c2c1C`: 3.69 (active); `COc1cccc(C(=O)N2CCN(S(=O)(=O)Cc3ccccc3)CC2)c1OC`: 1.15.
For the compound `C=C1C2(C(=O)Nc3ccc(SC(F)F)cc3)CCC(C2)C1(C)C` (centres undefined), the z-score was 0.546.
`COc1ccc(CCN2C(=O)C(Oc3ccccc3)C2c2ccc3c(c2)OCO3)cc1` (centres undefined) yielded a z-score of -0.146.
Next, `Cc1ccc(C(=O)NNC(=S)NC(=O)c2ccc(Cl)cc2)cc1`: 7.64 (active); `Cc1ccc(NC(=O)c2ccc3c(c2)N(CC(=O)N2CCCCC2)C(=O)C(C)(C)O3)cc1`: -0.4; `O=C(NCC(c1cccs1)N1CCOCC1)c1ccccc1NS(=O)(=O)c1ccc(Cl)cc1` (centres undefined): -0.359.
Compound `COc1ccccc1N1CCN(C(=O)c2ccc(CN3CCc4ccccc4C3)cc2)CC1` showed a z-score of -0.0526.
As for `CCCCn1c(SCC(=O)Nc2ccccc2C(F)(F)F)nc2ccsc2c1=O`, the figure is 0.00651; as for `CCOC(=O)/C=C1\CC(=O)Nc2cc(C)c(C)cc2N1`, 0.197; as for `CCN(C(=O)c1ccco1)c1nc(CC(=O)Nc2ccc(Cl)cc2)cs1`, -0.635.
For `CS(=O)(=O)c1ccc(Cl)c(S(=O)(=O)NCc2ccccc2)c1`, the z-score was 0.117.
As for `CCC(CCC(=O)Nc1ccc(S(N)(=O)=O)cc1)C(=O)O` (centres undefined), the figure is 0.735; as for `CCOC(=O)c1c(NC(=S)Nc2ccccc2)sc2c1CCCCC2`, 3.94 (active); as for `O=C(Oc1ccc([N+](=O)[O-])cc1)c1cccnc1`, -0.0965.
As for `Cc1cc(Cl)ccc1NC(=S)NCC(C)C`, the figure is -0.0377.
Take `CC12CCC(C(=O)N3CCCc4ccccc43)(OC1=O)C2(C)C` (centres undefined): the z-score was -0.143.
Next, `Cn1c(N2CCN(C(=O)NC34CC5CC(CC(C5)C3)C4)CC2)nc2ccccc21`: -0.317; `CCOC(=O)CN1C(=O)C(C)(C)Oc2ccc(C(=O)NC(C)(C)CC)cc21`: 0.0354.
For `COC(=O)c1ccccc1NC(=S)NC(=O)COc1ccccc1`, the z-score was 7.01 (active).
As for `Cc1cc(C)n2nc(SCC(=O)N3CCc4ccccc43)nc2n1`, the figure is 0.255.
`O=C(C1CCCCN1S(=O)(=O)c1ccc(F)cc1)N1CCN(c2ccccc2F)CC1` (centres undefined) gave a z-score of -0.386.
On to `N#CCCn1c(SCC(=O)Nc2ccc(N3CCOCC3)cc2)nc2ccccc21`, for which the z-score worked out at 2.51.
On to `N=c1oc2ccc3ccccc3c2cc1-c1nc(-c2ccccc2)cs1`, for which the z-score was 3.16 (active).
Next, `CC(C)NC(=O)/C(=C/c1ccco1)c1ccccc1`: 2.43; `O=C(O)CN=C(NS(=O)(=O)c1ccc(Cl)cc1)c1ccccc1`: 0.274; `CC(=O)Nc1ccc(OCC(O)CN2C(C)CCCC2C)cc1` (centres undefined): -0.417.
Next, `Cc1ccc(OCC(=O)Nc2oc(-c3ccccc3)c(-c3ccccc3)c2C#N)cc1`: -0.212; `O=S(=O)(NCCc1csc(-c2cccnc2)n1)c1ccc2c(c1)OCCO2`: -0.0667.
Compound `Cn1c(=O)c(NCCO)c2c3c(cccc31)C(=O)c1ccccc1-2` returned a z-score of -2.23.
Next, `C=CCn1c(SCc2c(C)noc2C)nc2sc3c(c2c1=O)CCC(C)C3` (centres undefined): 2.65; `O=C(O)CC(=O)NC12CC3CC(CC(C3)C1)C2`: -0.251 and -0.244.
Next, `O=C(CCc1ccccc1)NNC(=S)NC(=O)c1ccccc1`: 1.13; `O=C(NNC(=S)NC1CCCCC1)c1sc2ccccc2c1Cl`: -0.163; `O=C(CSc1nnc(-c2cccc(Cl)c2)o1)Nc1ccc2c(c1)OCCO2`: -0.0175.
As for `CC1(C)CC(NS(=O)(=O)c2ccc(S(=O)(=O)N3CCOCC3)cc2)CCO1` (centres undefined), the figure is 2.05.
On to `O=C(NC(=S)Nc1ccc2[nH]ncc2c1)c1ccccc1`, for which the z-score is -0.139.
Next, `CCOC(=O)C1=C(C)OC(N)=C(C#N)C1c1cncc(-c2ccc(F)cc2)c1` (centres undefined): 2.92; `COc1ccc(-c2nnc(SCc3nnc(-c4ccc(Cl)cc4)o3)n2-c2ccccc2)cc1`: -1.79.
Next, `COc1ccccc1N1CCc2c(C)nc3c(OC)cccc3c21`: -0.0829; `COC(=O)c1c(NC(=O)c2ccco2)sc2c1CCC2`: -0.464; `CN(/N=C/c1cccnc1)c1cnn(-c2ccc(F)c(Cl)c2)c(=O)c1Cl`: -0.0102.
`CC1CCc2c(sc(NC(=O)COC(=O)c3ccccc3NCc3ccco3)c2C#N)C1` (centres undefined) displayed a z-score of -0.152.
Consider `COc1ccc(C(=O)CSc2ccc(-c3ccccc3)nn2)cc1`, for which the z-score was found to be -0.139.
Turning to `CCOc1cc(/C=N/NC(=O)CNc2ccc(C)cc2)ccc1OC(=O)c1ccccc1`, the z-score is 0.0308.
`O=C(/C=C/c1cccc([N+](=O)[O-])c1)NCCSc1ccccc1` returned a z-score of -0.3.
`O=C(NC(Nc1nc2ccc([N+](=O)[O-])cc2s1)(C(F)(F)F)C(F)(F)F)c1ccccc1`: the z-score was 6.52 (active).
As for `COc1cccc(C2c3c(oc4ccccc4c3=O)C(=O)N2CCCN(C)C)c1OC` (centres undefined), the figure is -0.0845; as for `Cc1cccc(OCCNc2cc(N3CCN(CCO)CC3)ccc2[N+](=O)[O-])c1`, -0.0985; as for `CCOC(=O)c1c(NC(=O)c2noc3c2CCCC3)sc(C)c1C`, -0.285.
`NS(=O)(=O)c1ccc(CCNC(=O)CNC(=O)C2CCCCC2)cc1`: the z-score was -0.063.
As for `O=C(CSc1nnc(Nc2ccccc2)s1)NN1C(=O)NC2(CCCCC2)C1=O`, the z-score amounted to 2.14.
`CN(Cc1ccccc1)c1nc2c(c(=O)[nH]c(=O)n2C)n1CCSc1ncccn1` came in with a z-score of 0.672.
Next, `S=c1nc2ccccc2c2nc(-c3ccccc3)[nH]n12`: 2.81.
In the case of `NC(=O)/C=C\c1cn(-c2ccccc2)nc1-c1ccc2c(c1)OCCO2`, the z-score was 2.14.
As for `O=C(Nc1ccc(Cl)cc1)C1=Cc2cc(Cl)ccc2OC1`, the figure is -0.109; as for `COCCNC(=O)c1onc(CSc2ccc(C)c(C)c2)c1C(=O)O`, -0.0285; as for `O=C(NC(=S)NCc1ccc(-c2nc3ccccc3s2)cc1)c1ccco1`, 2.52.
Compound `Cc1ccc(-n2nc(-c3cccnc3)cc2C(=O)N2CCOCC2)c(C)c1` came in with a z-score of 0.372.
Regarding `COc1ccc(NC(=S)SC)cc1OC`, the z-score was 3.35 (active).
As for `CCOC(=O)Cc1csc(NC(=S)NC(=O)CC(C)C)n1`, the figure is 1.27.
As for `O=C(Cc1ccc(Cl)cc1)Nc1ccc(N2CCN(C(=O)c3ccco3)CC2)cc1`, the figure is 0.107; as for `CCc1cccc(NC(=O)Cn2cc3c(n2)CCCC3)c1`, 0.22.
For the compound `O=C(NC(=S)NCc1ccccc1)c1ccccc1F`, the z-score was found to be 1.93.
As for `C/C=C/c1ccc(OCCCNC2CCCC2)c(OC)c1`, the figure is 1.24; as for `CCOC(=O)C1=C(CNCc2ccccc2Cl)NC(=O)NC1c1ccc2c(c1)OCO2` (centres undefined), 0.278.
As for `COc1ccc(NS(=O)(=O)c2ccc(Br)s2)cc1OC`, the figure is 2.11.

The values are drawn from PubChem BioAssay AID488969 (Vanderbilt High Throughput Screening Facility, 2010).
